Values joined by “and” are separate entries in the source; they are usually repeats but may differ in a detail not shown here. Equal entries are not always repeated. Compounds without any hit were thinned out: in the full panel of roughly 83,000, 20% have a hit.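 48-hour exposure, single concentration, 96-well plates; percent growth endpoint where 0 means no net growth. Active: below 10.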 A number with no mark means an inactive call. Active and inactive are the calls of the source.
Each molecule was assayed on A498 renal (assay: NCI-60 one-dose screen, 48 h (100 = growth as untreated, 0 = no growth, -100 = all killed)). Conditions: 10 µM.

| SMILES | growth [%] |
| --- | --- |
| COc1ccc(C(=O)/C=C/c2ccc(OCc3cccc(C(F)(F)F)c3)c(OC)c2)cc1OC | 93.9 |
| CCN(Cc1ccccc1)c1ccc(/C=C2\COc3ccccc3C2=O)cc1 | 91.3 |
| COc1ccc(C(=O)/C=C/c2ccc(OCc3ccc(Cl)cc3)cc2)cc1OC | 85.5 |
| CC(=O)/C=C/c1ccc(OCc2ccc(C(C)(C)C)cc2)cc1 | 80.4 |
| O=C(/C=C/c1cccc(Oc2ccc(Cl)cc2)c1)c1ccccc1 | 99.2 |
| CC(=O)/C=C/c1ccc(OCc2ccc(Cl)cc2)cc1 | 82.6 |
| CC(=O)/C=C/c1ccc(N(CCO)Cc2ccc(C(C)(C)C)cc2)cc1 | 78.6 |
| CC(=O)/C=C/c1ccc(N(C)Cc2ccc(C(C)(C)C)cc2)cc1 | 87.9 |

Same assay, conditions: 10 µM unless noted

| SMILES | growth |
| --- | --- |
| CN(C)CCCn1c2nc(=O)[nH]c(=O)c-2nc2cc(Cl)c(Cl)cc21 | 92.1% |
| C=C(CNCCc1ccc(O)cc1)[C@@H]1CC[C@]2(CO)CC[C@]3(C)[C@H](CC[C@@H]4[C@@]5(C)CCC(NCCc6ccc(O)cc6)C(C)(C)[C@@H]5CC[C@]43C)[C@@H]12 (some centres undefined) | -96.6% (active) |
| O=C1/C(=C/c2cn(-c3ccccc3)nc2-c2ccccc2)SC(=S)N1c1ccc(Cl)cc1 | 67% |
| CCCNNC(=O)/C=C/c1ccc(CNCCc2c(C)[nH]c3ccccc23)cc1 | -37.6% [2.5 µM] (active) |
| C=CCNC(=O)Cc1c(-c2ccc(OC)cc2)oc2c(OC)c3c(c(OC)c12)OCO3 | 55% |
| CC1=C2[C@@H](CC1)[C@]1(C)O[C@@](C(C)C)(C[C@H]1OC(=O)CO)[C@H]2OC(=O)C1CC1c1ccccc1 (some centres undefined) | -20% (active) |
| O=C([C@H]1C[C@H]1c1ccc(S(F)(F)(F)(F)F)cc1)N1CCN(c2cc(Cl)ccc2C(F)(F)F)CC1 | 94.4% |
| O=C(Cc1ccc(F)cc1)c1ccccc1 | 99.8% |
| COc1cc2cc(NCc3ccncc3)nc(C)c2cc1OC | 72.4% |
| CN1Cn2c(ccc2C(F)(F)F)C(=O)CS1(=O)=O | 96.1% |
| O=C1C=C(Nc2ccccc2)c2ncccc2C1=O | -87.5% (active) |
| C=C1C(=O)O[C@H]2[C@H]1CC/C(COC(=O)NCc1ccc(Cn3c(=O)sn(CCCI)c3=O)cc1)=C\CC[C@@]1(C)O[C@@H]21 | 105% |
| COc1ccc(Cn2cc(C(=O)Nc3cccnc3Nc3ccccc3)nn2)cc1 | 117% |
| NNCCc1ccccc1 | 105% and 88.4% |
| CCN(CC)CC#CCOC(=O)[C@]1(C)CCC[C@]2(C)c3ccc(C(C)C)cc3CC[C@@H]12 | 82.9% |
| COc1cc2c(cc1OCCCOC1=C=C=C(c3ccc4c(c3)c3cc(-c5ccc(OCCCOc6cc7c(cc6OC)C(=O)N6CCC[C@H]6C=N7)cc5)ccc3n4S(=O)(=O)c3ccc(C)cc3)C=C1)N=C[C@@H]1CCCN1C2=O | 76.9% |
| O=C(CCl)N(O)c1ccc(/C=C/c2ccccc2)cc1 | 69.2% and 87.1% |
| COc1cc(/C=C/C(=O)c2ccc(NC(=O)CSc3nnc(-c4cc(-c5ccccc5)nc5ccccc45)n3-c3ccccc3)cc2)cc(OC)c1OC | 87.8% |
| Nc1[nH]nc(Nc2ccccc2)c1-c1nc2ccccc2s1 | 46.8% |
| C[C@]12CCc3c(ccc4cc(O)ccc34)[C@@H]1C[C@H](O)[C@@H]2O | 73% |
| Cn1cc(-c2csc(-c3cn(CCOC(N)=O)c4ccccc34)n2)c2cccnc21 | 19% |
| C=C(CN1CC=CCC1)[C@@H]1CC[C@]2(COC(C)=O)CC[C@]3(C)[C@H](CC[C@@H]4[C@@]5(C)CC[C@H](O)C(C)(C)[C@@H]5CC[C@]43C)[C@@H]12 | 116% |
| C/C=C(/C)C(=O)O[C@@H]1CC(C)(C)CC2C34OC(=O)[C@@]21CC[C@@]3(C)[C@]1(C)CCC2C(C)(C)C(=O)CC[C@]2(C)C1C[C@@H]4Cl (some centres undefined) | 89.7% |
| CC1=CC=C(NC(=O)/C=C/c2ccccc2)CC1Nc1nccc(-c2cccnc2)n1 (centres undefined) | 24.7% |
| COc1ccc(-c2[nH]c3ccccc3c2-c2ccc(OC)cc2)cc1 | 45% |
| CC[C@]12CN3CCc4c([nH]c5ccccc45)[C@@](C(=O)OC)(c4cc5c(cc4OC)N(C)[C@H]4[C@@](O)(C(=O)OC)[C@H](OC(C)=O)[C@]6(CC)C=CCN7CC[C@]54[C@@H]76)CC(C3)[C@H]1O2 (some centres undefined) | -12.3% (active) |
